According to PubChem BioAssay (NCI):
The panel holds about 79,000 compounds, 15% with a hit somewhere; the sample as a whole holds those more often. Activity calls are given as the source filed them. No stated cut-off is given here; in the data, active means growth inhibition above about 70%; inactive means the rest.

Assay: NCI Yeast Anticancer Drug Screen. Data for the rad50 strain (AID 155);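 further: 0% = growth of vehicle-only cultures of the same strain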
Conditions: S. cerevisiae rad50 strain growth inhibition, active compounds read high
Description: Growth inhibition of yeast strains with defined genetic alterations is measured as a screen for potential anti-cancer activity. Selected strains with alterations in DNA damage repair or cell cycle control were exposed to compounds and growth inhibition was measured relative to vehicle treated controls. The strain used in this assay is rad50

[1] = at 5.0 µM (retest, dose inferred, filed as 0.5)
[2] = at 50.0 µM (retest, dose inferred, filed as 5.0)

Measured: growth inhibition

NCCOc1ccc(/C(=C(/Cl)c2ccccc2)c2ccccc2)cc1
inactive: at 1.2 µM -3% | at 3.7 µM 3% | [1] 17% | at 11.0 µM 39%
active: at 33.0 µM 99% | [2] 98% | at 50.0 µM 85.5% | at 100.0 µM 96%

COc1ccccc1NC(=O)c1ccc(Cl)cc1
inactive: at 1.2 µM 3% | at 3.7 µM 5% | [1] -13% | at 11.0 µM 8% | at 33.0 µM 6% | [2] 12% | at 50.0 µM 17.6% | at 100.0 µM 8%

C/C(=N\OCC(O)CNCCSCc1ccccc1)c1ccccc1Cl (stereo not given)
inactive: at 1.2 µM 12% | at 3.7 µM -12% | [1] 40% | at 11.0 µM 64% | [2] 69%
active: at 33.0 µM 77% | at 50.0 µM 80.9% | at 100.0 µM 95%

CCC(OC(C)=O)C1CC(C(C)C)CCC1C (stereo not given)
inactive: at 1.2 µM 4% | at 3.7 µM -43% | [1] 3% | at 11.0 µM 5% | at 33.0 µM 4% | [2] 9% | at 50.0 µM -15.1% | at 100.0 µM 53%

O=C1c2ccccc2C(=O)c2c(O)c(NCCNCCO)cc(O)c21
inactive: at 1.2 µM -9% | at 3.7 µM -1% | [1] 19% | at 11.0 µM 21%
active: at 33.0 µM 89% | [2] 93% | at 50.0 µM 87.3% | at 100.0 µM 94%
